Screens as filed in PubChem BioAssay.
Most compounds without a hit are left out; they make up all but 7.9% or so of the library.
MARV entry inh: blocks Marburg virus binding to or entry into cells. Marburg virus pseudotyped entry inhibition, cell reporter. actives 1.8% (n = 300,000). Potency, µM (doses to about 37.8 µM), most hits filed as inhibitors; calls by dose curve; tested in HEK293 cells
FMDV antiviral: blocks foot and mouth disease virus | FMDV antiviral cell-based qHTS | Potency, µM (titrated, usually from 57.9 µM), usual class: inhibitors | actives 1.2% (n = 410,000); calls by dose curve; tested in HEK293T cells; further: read-out not given here; nearly all actives have a fitted effect of over 45% in size
HCV inhibitor: inhibitors of hepatitis C virus infection | Potency, µM (top dose mostly 41.8 µM), most hits filed as inhibitors | actives 3.4% (n = 340,000) | Huh7.5.1 HCVcc-Cre infection, luciferase reporter, 44 h; active means well fitted inhibition curve with a large enough effect; inconclusive means small, poorly fitted or top-dose-only effect, or another doubt; inactive means no such curve, though single readings can be large or run the other way
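HCVcc-Cre virus at an moi near 0.5 was added right after compound to cells cultured 4 h from seeding (1,000 cells/well). Luciferase activity was determined 44 h later, 15 min after substrate addition at RT.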
LASV entry inh: Lassa virus entry inhibition | Lassa virus pseudotype entry inhibition, cell reporter | Potency, µM (series often up to 37.9 µM), most hits filed as inhibitors | actives 1.2% (n = 300,000) | AID 540256; calls by dose curve; tested in HEK293 cells; further: nearly all actives have a fitted effect of over 50% in size
HCMV antiviral: human cytomegalovirus inhibition. actives 4.5% (n = 410,000). activity change, negative = inhibition, % at 57.5 µM. HFF cells, HCMV-luciferase reporter, 72 h; active compounds read low; in the data active means activity change below about -60%; inconclusive means no clear call, values can overlap the other calls; inactive means above about -39%
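Luciferase read-out from HCMV-luciferase-infected HFFs (MOI 1 PFU/cell) 72 h post infection at 37C; compounds added after 16 h cell attachment; activity normalized between buffer-only basal and Salinomycin (10uM) inhibitor controls.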
Numbers stand for hits.

Screening CCn1nc(C)cc1C(=O)NC1CCCc2c1cnn2-c1ccc(C)c(C)c1 (stereo not drawn) returned MARV entry inh inconclusive, FMDV antiviral 10µM, HCV inhibitor inconclusive, LASV entry inh inconclusive and HCMV antiviral -86.
Brc1ccccc1CN1CCC(N2CCCCC2)CC1 was read as MARV entry inh inactive, FMDV antiviral inactive, HCV inhibitor 4µM, LASV entry inh inconclusive and HCMV antiviral inactive.
`CC(O)(COc1ccccc1)c1ccc2c(c1)CN(Cc1cccc3cccnc13)CCO2` (stereo not drawn) gave FMDV antiviral inactive.
Screening COc1ccc([C@H]2Cc3cc(O)cc(O)c3C(=O)O2)cc1O returned FMDV antiviral inactive, HCV inhibitor inactive and HCMV antiviral -102.
CC(C)c1nn2c(=O)cc(COC(=O)c3ccccc3NC(=O)COc3ccccc3)nc2s1 was read as FMDV antiviral inactive, LASV entry inh inactive and HCMV antiviral inactive.
For Cc1cc(Cl)c2oc(C(=O)NCCC3CCCCO3)c(C)c2c1 (stereo not drawn) the results were MARV entry inh inconclusive, FMDV antiviral inactive, HCV inhibitor 25µM, LASV entry inh inconclusive and HCMV antiviral inactive.
For Cc1ccc(C)c(S(=O)(=O)NCCOc2nc(NC(C)C)nc(NC(C)C)n2)c1 the results were MARV entry inh inconclusive, HCV inhibitor inactive, LASV entry inh inactive and HCMV antiviral inactive.
`C=CCn1c(C)cc(C(=O)COC(=O)/C=C/c2ccc(OC)cc2)c1C` gave MARV entry inh inactive, FMDV antiviral inactive, HCV inhibitor inconclusive, LASV entry inh inactive and HCMV antiviral inactive.
`COc1ccc(C)cc1-n1nnnc1SCc1cc(=O)n2cc(C)ccc2n1` gave MARV entry inh inactive, FMDV antiviral 15.8µM, HCV inhibitor inconclusive, LASV entry inh inconclusive and HCMV antiviral -71.9.
For CN1CCN(c2sc(S(C)(=O)=O)nc2S(=O)(=O)c2ccc(Cl)cc2)CC1 the results were FMDV antiviral inactive, HCV inhibitor inactive and HCMV antiviral -80.
For Cc1ccc(CCc2nnc(SCC(=O)Nc3ccccc3Cl)n2-c2ccccc2)o1 the results were MARV entry inh inconclusive, FMDV antiviral inactive, HCV inhibitor inactive, LASV entry inh inconclusive and HCMV antiviral inactive.
CCCCN1C(N)=NC[C@@H]1Cc1ccc(O)cc1 was read as FMDV antiviral inactive, HCV inhibitor inactive and HCMV antiviral inactive.
CCC(=O)Nc1ccc(C2C(=O)c3ccccc3C2=O)cc1 was read as MARV entry inh 10µM, FMDV antiviral 20µM, HCV inhibitor 2.8µM, LASV entry inh inconclusive and HCMV antiviral inactive.
Cc1cccc(-n2c(-c3csc4ccccc34)n[nH]c2=S)c1 was read as MARV entry inh inactive, FMDV antiviral inactive, HCV inhibitor inactive, LASV entry inh inactive and HCMV antiviral -70.
Screening C/C(=N\NC(=O)c1ccc(Cl)cc1)c1ccccn1 returned MARV entry inh 0.89µM, FMDV antiviral inconclusive, HCV inhibitor 3.2µM, LASV entry inh 1.3µM and HCMV antiviral -101.
For COc1ccc(OC)c([C@H](O)c2coc3ccc(O)c(CN4CCOCC4)c23)c1 the results were MARV entry inh inactive.
Screening Cc1ccc(Nc2ncc(C(=O)Nc3ccc(F)cc3F)c3ccccc23)cc1Cl returned MARV entry inh inactive, FMDV antiviral inactive, LASV entry inh inactive and HCMV antiviral inactive.
For N#CCCN(C(=O)COC(=O)c1cccc(S(=O)(=O)N2CCCC2)c1)c1ccc(F)cc1 the results were MARV entry inh inactive, FMDV antiviral inactive, LASV entry inh inactive and HCMV antiviral -75.
O=C(CN1C(=O)c2ccccc2S1(=O)=O)c1ccccc1F was read as MARV entry inh inconclusive, FMDV antiviral inconclusive, HCV inhibitor inactive, LASV entry inh inconclusive and HCMV antiviral inconclusive.
For O=C(CSc1nc(-c2ccc(Cl)cc2)cs1)Nc1cccc([N+](=O)[O-])c1 the results were FMDV antiviral inactive, HCV inhibitor 13µM and HCMV antiviral inactive.
CC(OC(=O)c1cc2sccc2n1C)C(=O)NC(C)(C)C (stereo not drawn) was read as FMDV antiviral inactive, HCV inhibitor 10µM and HCMV antiviral inactive.
CCOC(=O)[C@]12Cc3ccccc3[C@H]1N(CCC(=O)OC)C(=O)c1ccccc12 was read as FMDV antiviral inconclusive and HCMV antiviral -98.
For O=[N+]([O-])c1cccc(-c2noc3ccccc23)c1 the results were HCMV antiviral inactive.
